Source: PubChem (several laboratories)
This is a sample that favours compounds with a hit; in the whole collection about 2.1% have one here.
EP2 modulator: modulates human prostaglandin E2 receptor EP2 signaling. induction, % at 25 µM. P43116. EP2-expressing cells, cAMP HTRF FRET, PGE2 co-stimulation. 0.83% of 260,000 active;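 active = compounds whose cAMP rise, as percent of the full-agonist control response, exceeds 60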;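 also: rat C6 glioma line stably carrying human EP2 under a CMV promoter; the protocol text gives 20 µM as final concentration; 100% = response of wells given 1 µM PGE2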
Target sequence (P43116 whole entry, looked up): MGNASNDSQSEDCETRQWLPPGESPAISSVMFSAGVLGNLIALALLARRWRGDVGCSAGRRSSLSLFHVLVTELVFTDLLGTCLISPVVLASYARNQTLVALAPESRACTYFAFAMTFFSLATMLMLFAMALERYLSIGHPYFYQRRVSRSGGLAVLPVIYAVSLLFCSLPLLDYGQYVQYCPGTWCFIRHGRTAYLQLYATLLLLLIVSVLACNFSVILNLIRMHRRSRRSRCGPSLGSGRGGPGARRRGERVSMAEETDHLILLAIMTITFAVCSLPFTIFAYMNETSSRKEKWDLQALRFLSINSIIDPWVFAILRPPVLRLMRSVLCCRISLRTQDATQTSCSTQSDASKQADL
CHT block: inhibits the human high affinity choline transporter. CHT-expressing cells, membrane potential dye, choline response; active compounds read low. Q9GZV3. 0.86% of 310,000 active. B-score at 10 µM;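 active = B-score over 3 SD under the library average, and starting fluorescence ratio not unusually high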;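 also: choline stimulus applied at its EC90 after an EC20 pre-addition; B-score computed on integrated fluorescence ratio after choline addition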
PGE2 EP2 inh: EP2 receptor (human) inhibition. P43116. 0.52% of 260,000 active. inhibition, % at 25 µM. C6 glioma cells expressing human EP2, cAMP TR-FRET; cells stimulated with saturating PGE2;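 active = percent inhibition above 40 after rounding to a whole number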;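 also: rat C6 glioma host cells with rolipram phosphodiesterase inhibitor present; the protocol text gives 20 µM as final concentration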
CHT allo act: allosteric activators of human choline transporter CHT. Q9GZV3. B-score at 10 µM. CHT-expressing cells, membrane potential dye, choline EC20; active compounds read high; LV-AA mutant CHT in HEK293 cells. 0.49% of 310,000 active;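 active = initial fluorescence not abnormally high and integrated response B-score, plate-corrected, over 3 SD above library mean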
Numbers without * were called inactive; i = inactive; nt = not tested or not shown; ! = repeats disagree.

SMILES	EP2 modulator	CHT block	PGE2 EP2 inh	CHT allo act
CCCn1c(SCC(=O)Nc2c(C)cccc2CC)nnc1-c1ccncc1	-1.9	nt	13.4	nt
N=c1sc2ccccc2n1CCS (tested in a mixture with another compound)	-26.5	nt	57.4*	nt
CC(=O)Oc1ccc(N2C(=O)C3C(C2=O)C2(C)C=CC3(C)O2)cc1 (configuration not stated)	nt	i	135.8*	i
COC(=O)[C@H]1CCc2ccccc2N1C(=O)C1CCCCC1	11.6	nt	nt	nt
CN(C)C(=O)CSc1nc(-c2ccccc2)c(-c2ccccc2)o1	62.9*	i	7.8	i
CCOc1ccc2[nH]c(=O)c(CN(CC3CCCO3)C(=O)Nc3ccc(C)cc3)cc2c1 (configuration not stated)	-49.9	nt	5.3	nt
O=C(Nc1nc(-c2nc3ccccc3s2)cs1)C1COc2ccccc2O1 (configuration not stated)	-43.5	i	42.5*	i
Cc1cccc2cc(C#N)c(N3CCC(C)CC3)nc12	77.4*	nt	12.4	nt
CC1=[N+](CC(=O)c2ccc(C)cc2)CCn2cccc21	-8.1	nt	10.6	nt
CC(=O)c1ccc(NC(=O)CSc2nnc(-c3cccnc3)n2C)cc1	-12.5	nt	8.5	nt
CC1(C)CC(=O)C2=C(C1)Nc1ccccc1NC2c1cc(O)ccc1O (configuration not stated)	-88.4	nt	47.4*	nt
COc1ccccc1C(CCNCc1ccc(N(C)C)cc1)c1ccc(OC(C)C)cc1 (configuration not stated)	nt	i	nt	8.69*
COCCOC(=O)C1=C(C)NC(=O)NC1c1ccc(C(C)(C)C)cc1 (configuration not stated)	-44.0	nt	9.8	nt
O=c1c2ccccc2c2ccccc2c(=O)n1-c1cc2c3ccccc3ccc2c2ccccc12	17.5	nt	48.7*	nt
CN(C(=O)Cn1nc(C(F)(F)F)c2c1CCCC2)C1CCCCC1	0.6	nt	6.4	nt
Cc1ccc2nc(NC(=O)C3COc4ccccc4O3)sc2c1 (configuration not stated)	-4.9	nt	9.9	nt
CCCCCn1c(Sc2nc3ccccc3s2)nc2c1c(=O)[nH]c(=O)n2C	62.9*	i	7.2	i
CCOc1ccc2[nH]c3c(N4CCc5ccccc5C4)ncnc3c2c1	-51.8	i	43.7*	i
CCCCN(CCCC)C(=O)C1(P(=O)(c2ccccc2)c2ccccc2)CCC1	84.9*	i	5.9	i
O=C(N/N=C\c1cc([N+](=O)[O-])ccc1N1CCOCC1)c1ccccn1	-9.6	i	2.3	i
Cc1ccc2nc(N3C(=O)C(O)=C(C(=O)c4ccco4)C3c3cccs3)sc2c1 (configuration not stated)	31.2	i	75.4*!	i
CCOc1c2ccc(C(=O)NCCc3cccs3)cc2nn1CC	-24.4	i	-5.9	i
Cc1ccc(-n2cccc2CN(CCCn2ccnc2)Cc2ccc(C)o2)nc1	11.3	nt	5.3	nt
CN(C(=O)C1CCCO1)c1nnc(C2CCOC2)s1 (configuration not stated)	1.4	nt	7.4	nt
Cc1ccccc1/C=C\c1nc2ccccc2c(=O)n1Cc1ccccc1	62.7*	i	9.9	i
SMILES	EP2 modulator	CHT block	PGE2 EP2 inh	CHT allo act
O=C1CCN(S(=O)(=O)c2ccccc2)CCN1CCOCc1ccc(F)cc1	-7.6	i	8.3	i
CCN(CC)c1nc(Oc2ccc(C(=O)OC)cc2)nc(N2CCOCC2)n1	62.1*	i	2.5	i
CCOc1cc(NC(=O)C23CC4CC(CC(C4)C2)C3)c(OCC)cc1NC(=O)c1cccs1	7.1	nt	8.3	nt
O=C(CSc1nc2c(c(=O)n1-c1ccc(Cl)cc1)SCC2)NCC1CCCO1 (configuration not stated)	3.3	i	nt	i
CCCC1=[N+](CC)CCn2c(C)ccc21	9.2	i	11.3	i
CC(=O)O[C@@H]1CC[C@@]2(C)C(C[C@@H](OC(C)=O)[C@@]3(C)C4=CC(=O)O[C@@H](c5ccoc5)[C@]4(C)CCC23)C1(C)C (some centres not stated)	1.7	nt	12.7	nt
O=C1/C(=C/c2ccncc2)SC(=S)N1Nc1ccccc1	-36.9	i	64.1*	i
CCN1/C(=C\c2ccc3cc(C)ccc3[n+]2CC)Sc2cc(C)c(C)cc21	-37.2	nt	60.5*	nt
COc1ccc(-c2nc(-c3ccc(O)cc3O)cs2)cc1OC	-43.4	nt	82.2*	nt
O=C(COc1ccccc1)NNC(=O)COc1ccc([N+](=O)[O-])cc1	-2.3	i	11.3	i
COc1ccc(C(=O)C2CCCN(Cc3cccn3-c3ccccn3)C2)c(OC)c1 (configuration not stated)	-68.7	i	5.1	i
COc1ccc(S(=O)(=O)N2CCCC(C(=O)NCc3cccs3)C2)cc1 (configuration not stated)	-12.7	nt	7.4	nt
COc1cccc(N=C2SC(C(=O)Nc3ccccc3F)CC(=O)N2C)c1 (configuration not stated)	-18.7	i	162.7*	i
O=C(NC1CCCC1)c1cccnc1	-15.1	nt	12.8	nt
CCN(CC)P(=O)(Nc1ccc(C)cc1Br)c1ccc(N(C)C)cc1NC(=O)c1ccco1 (configuration not stated)	64.6*	i	14.6	i
O=C(OCn1ncc(Br)c(Br)c1=O)c1ccc(F)cc1	33.4	-6.52*	33.0	i
CC(=O)c1cc(C#N)c(SCCC(C)C)nc1C	61.5*	i	5.3	i
CCCC(c1nnnn1C(C)(C)C)N(Cc1cc2cc(C)ccc2[nH]c1=O)C1CCCCC1 (configuration not stated)	65.9*	nt	8.9	nt
Cc1ccc(NC(=O)c2cccc(C(=O)OC(C)C)n2)c(Br)c1	62.2*	i	6.5	i
Nc1c(S(=O)(=O)c2cccs2)c2nc3ccccc3nc2n1/N=C/c1cccc(O)c1	-7.1	i	40.9*	i
CCC(=O)N1CCN(c2ccc(NC(=O)c3cccnc3)cc2)CC1	-14.4	nt	3.7	nt
COc1ccccc1OCC(=O)Nc1ncc(Cc2cccc(Cl)c2Cl)s1	7.3	nt	11.9	nt
C(=N\N1CCN(C2c3ccccc3-c3ccccc32)CC1)/c1ccncc1	61.1*	i	9.4	i
Cc1cc(C)n2nc(C(=O)Nc3nnc(C4CC4)s3)nc2n1	16.2	i	1.1	i
CCCn1cc(NC(=O)[C@H]2C[C@@H](c3cccs3)NS(=O)(=O)N2C)cn1	-30.0	nt	nt	nt
SMILES	EP2 modulator	CHT block	PGE2 EP2 inh	CHT allo act
Cc1csc(NC(=O)c2nc3nc(C)cc(C)n3n2)n1	26.5	i	19.1	i
N#Cc1ccc(OC(=O)c2ccc(N=C(N)N)cc2)cc1	-36.0	nt	75.2*	nt
CCOc1ccc2nc(Cl)sc2c1	-3.9	i	5.0	i
Cc1cc(C)nc(-n2nc(C)cc2Nc2ccccc2)n1	29.3	-5.23*	12.0	i
C[C@@H]1c2ccccc2Cn2cc3c(c21)C(=O)c1cccc(OP(=O)(O)OCc2ccccc2)c1C3=O	25.4	nt	41.6*	nt
C=CCSC1=N/C(=C\c2sccc2C)C(=O)S1	63.8*	i	5.2	i
CC(=O)NC1(c2ccccc2F)CCN(Cc2ccccc2-n2cccn2)CC1	-7.7	nt	8.3	nt
CCNC(=O)c1cc2c(=O)n3ccccc3nc2n(Cc2cccnc2)c1=N	-14.2	nt	15.2	nt
CCCn1c(=O)c(C(=O)Nc2ccccc2C(=O)OC)c(O)c2ccccc21	62.6*	i	5.9	i
CC1(C)N=C(N)N=C(N)N1c1cccc(OCc2cccc([N+](=O)[O-])c2)c1	10.4	nt	47.4*	nt
O=c1c2c(-c3cccs3)csc2[nH]c(=S)n1-c1ccccc1	-1.4	i	65.8*	i
Cc1cc(C(=O)NCCCN(C)C)c2ccccc2n1	2.6	nt	5.3	nt
COCCn1c(C)nnc1SCC(=O)c1ccccc1	-6.6	nt	0.3	nt
